Assay results published in PubChem BioAssay AID602438 (Sanford-Burnham Center for Chemical Genomics, 2012).
The whole screen tested about 360,000 compounds, of which about 3,100 (0.86%) were called active.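 How the source made its calls: active means inhibition or corrected inhibition above about 18%, plus a signal ratio from 0.5 to 1.5 (limit read from the data, passing the limit was not always enough); inactive means the rest.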 The list comes from a sample in which actives are over-represented; it also holds similar structures and randomly drawn compounds.

target: Neuropilin-1 (Homo sapiens) (UniProt O14786); test: NRP-1/CendR peptide interaction modulators – biochemical, fluorescence polarization, uHTS, primary screen (AID 602438); details: FAM-RPARPAR peptide binding to NRP-1, fluorescence polarization; at 25 µM; active compounds read high
Sequence (O14786 whole entry, looked up): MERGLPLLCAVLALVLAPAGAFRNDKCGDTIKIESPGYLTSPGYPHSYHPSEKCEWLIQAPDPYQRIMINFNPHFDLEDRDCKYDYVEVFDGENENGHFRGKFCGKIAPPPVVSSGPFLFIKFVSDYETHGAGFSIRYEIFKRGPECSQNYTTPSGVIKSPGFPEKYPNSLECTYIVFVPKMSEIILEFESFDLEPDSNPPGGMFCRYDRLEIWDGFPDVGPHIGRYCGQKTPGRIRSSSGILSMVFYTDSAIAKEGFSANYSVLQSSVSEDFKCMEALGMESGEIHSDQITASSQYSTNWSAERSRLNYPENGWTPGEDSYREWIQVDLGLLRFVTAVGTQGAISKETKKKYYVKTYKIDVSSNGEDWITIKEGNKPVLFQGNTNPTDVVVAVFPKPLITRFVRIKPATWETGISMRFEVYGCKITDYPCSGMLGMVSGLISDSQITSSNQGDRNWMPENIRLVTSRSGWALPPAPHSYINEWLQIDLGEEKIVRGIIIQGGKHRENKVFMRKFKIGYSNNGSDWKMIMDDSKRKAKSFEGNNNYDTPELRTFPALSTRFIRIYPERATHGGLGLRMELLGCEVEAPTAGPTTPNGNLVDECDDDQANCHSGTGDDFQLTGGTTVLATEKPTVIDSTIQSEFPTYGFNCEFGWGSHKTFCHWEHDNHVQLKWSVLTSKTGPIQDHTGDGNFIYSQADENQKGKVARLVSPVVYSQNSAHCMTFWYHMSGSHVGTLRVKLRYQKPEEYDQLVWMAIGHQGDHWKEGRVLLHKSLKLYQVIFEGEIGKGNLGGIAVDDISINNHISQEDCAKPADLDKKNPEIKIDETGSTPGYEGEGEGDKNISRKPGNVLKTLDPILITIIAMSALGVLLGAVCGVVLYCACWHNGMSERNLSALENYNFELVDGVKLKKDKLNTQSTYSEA

| SMILES | inhibition |
| --- | --- |
| CC(C)(C)S(=O)(=O)c1ccccc1-c1noc(-c2ccccc2)c1C(N)=O | 42.7% (active) |
| O=C(Nc1c2c(nn1-c1ccc(F)cc1)CS(=O)C2)C12CC3CC(CC(C3)C1)C2 (centres undefined) | 5.1% (inactive) |
| COC(=O)C1(C(=O)OC)C/C=C\CN(S(=O)(=O)c2ccccc2[N+](=O)[O-])CCC1 | 4.4% (inactive) |
| COc1ccc(C(=O)NCc2ccc(Cl)cc2)cc1S(=O)(=O)N1CCCC1 | 4.6% (inactive) |
| CC(C)Oc1ccc(C(CC(=O)N2CCOCC2)C(C)C)cc1 (centres undefined) | 9% (inactive) |
| Nc1nc(SCc2ccc([N+](=O)[O-])cc2)c2ncn(C3OC(CO)C(O)C3O)c2n1 (centres undefined) | -20.4% (inactive) |
| CCN(CC(=O)Nc1c(F)cccc1F)C(=O)c1ccc(-c2ccccc2)cc1 | 4.3% (inactive) |
| Cc1nnc(CN(C)Cc2cn[nH]c2-c2ccc(-c3ccccc3)cc2)o1 | -2.9% (inactive) |
| Cc1ccc(C=O)c([B-](F)(F)F)c1 | -8.7% (inactive) |
| CCOC(=O)N1CCN(CC(=O)n2c(C)c(C)c3ccccc32)CC1 | 4.2% (inactive) |
| Cc1ccccc1NC(=O)c1cc(S(=O)(=O)N2CCOCC2)cs1 | 15% (inactive) |
| CC(NCc1nc2ccccc2n1C)C12CC3CC(CC(C3)C1)C2 (centres undefined) | -3.5% (inactive) |
| CC(C)COC(=O)C1C2C=CC3(CN(C(C)c4ccc(Br)cc4)C(=O)C13)O2 (centres undefined) | 27.4% (active) |
| CCOC(=O)CSc1nncc2ccc(OC)c(OC)c12 | -16.1% (inactive) |
| Cc1n[nH]c(=O)c2c(NC(=O)COC(=O)c3ncc(Cl)c(Cl)c3Cl)oc(C)c12 | 4.1% (inactive) |
| CCc1ccc(-c2nc(SCC(=O)NC3CCCC3)n[nH]2)cc1 | -8.8% (inactive) |
| CCc1nonc1NC(=O)c1oc2ccc(Cl)cc2c1C | 13.2% (inactive) |
| C=C(C)C1CC=C(C)/C(=N/NC(=O)CCCNc2cccc(C)c2)C1 (centres undefined) | 1.4% (inactive) |
| CC1(C(=O)Nc2ccc3c(c2)OCCO3)CN(S(C)(=O)=O)CC(=O)N1Cc1cccc(F)c1 (centres undefined) | -4.8% (inactive) |
| CCOC(=O)c1[nH]c2ccc(C)cc2c1N=C(C)N(C)C | 28.1% (active) |

| SMILES | inhibition |
| --- | --- |
| CCCNC(=O)c1onc(CSc2ccc(F)cc2)c1C(=O)NC(C)C | 5.5% (inactive) |
| COC(=O)Nc1ncc(CN2CCCCC2)s1 | 6.1% (inactive) |
| COc1ccccc1C(=O)COC(=O)COc1ccc(C#N)cc1 | 28.5% (active) |
| CCN(CC)c1ccc(C2C3CCCCC3(O)CCN2CC(=O)Nc2ccccc2)cc1 (centres undefined) | -12.5% (inactive) |
| CN1CCCc2cc(C#N)c(=O)[nH]c21 | 4.8% (inactive) |
| O=C(O)C(c1cccs1)C1(O)CCCCC1 (centres undefined) | 27.7% (active) |
| O=c1cc(Cl)c2ccccc2n1-c1ccccc1 | 0% (inactive) |
| CCCCCNC(=O)c1cccnc1SCC(=O)Nc1ccccc1OC | -0.3% (inactive) |
| CCOC(=O)N1CCC(N(CCOC)C(=O)Nc2ccc(C)c(C)c2)CC1 | -9.1% (inactive) |
| O=C1NC[C@@H](c2ccccc2)OC(=O)[C@H](Cc2ccc(F)cc2)CC/C=C/C[C@H]1CC(=O)N(CCO)Cc1ccccc1 | 23.4% (active) |
| COC(=O)c1cc(NC(=O)CN2CCN(C(C)=O)CC2)cc(C(=O)OC)c1 | 3% (inactive) |
| Cc1nn(C)c(Cl)c1CN1CCC(n2nccc2NC(=O)C2CCCC2)CC1 | -2.2% (inactive) |
| Cc1ccc(C)c(OCCC(=O)OCC(=O)NC(=O)NCc2ccccc2)c1 | -19% (inactive) |
| CCOC(=O)C1=CC[C@@H](c2ccccc2)N(S(=O)(=O)c2ccc(C)cc2)[C@H]1c1ccc(CC)cc1 | 11.1% (inactive) |
| CCOC(=O)N1CCN(C(=O)c2nn(-c3ccc(C)cc3)c(=O)c3c2c2ccccc2n3C)CC1 | 17.7% (active) |
| N#Cc1cccc(CN2CCC(=O)N(CCO)CC2)c1 | 21.1% (active) |
| O=C(CC1SC(=Nc2ccccc2F)N(CCN2CCOCC2)C1=O)Nc1ccc(F)cc1F (centres undefined) | -6.8% (inactive) |
| CC1CCC(NC(=O)CN(C)S(=O)(=O)c2ccc3c(c2)c(=O)n(C)c(=O)n3C)CC1 (centres undefined) | 25.4% (active) |
| O=C(Cc1ccccc1)Nc1cccc(C(=O)N/N=C/c2ccco2)c1 | -32.3% (inactive) |
| CCc1nc(SCC(=O)Nc2ccccc2OC)n[nH]1 | 4.2% (inactive) |

| SMILES | inhibition |
| --- | --- |
| O=C(O)c1ccc(NS(=O)(=O)c2ccc3c(c2)C(=O)c2cc(S(=O)(=O)Nc4ccc(C(=O)O)cc4)ccc2-3)cc1 | -59.7% (inactive) |
| Cc1cccc(C)c1NC(=O)CN1CCN(c2ccc(F)cc2)CC1 | 19.5% (active) |
| CCOc1ccc(/C(O)=C2/C(=O)C(=O)N(Cc3cccnc3)C2c2ccc(N(C)C)cc2)c(C)c1 (centres undefined) | 6.1% (inactive) |
| CC1CCCCC12NC(=O)N(CC(=O)Nc1ccc(S(=O)(=O)Nc3ncccn3)cc1)C2=O (centres undefined) | -8.9% (inactive) |
| CCOC(=O)N1CCN(Cc2nc3c(c(=O)n(C)c(=O)n3C)n2Cc2ccccc2)CC1 | -7.4% (inactive) |
| COc1ccc(-c2ccc3nnc(SCC(=O)Nc4ccc(NC(C)=O)cc4)n3n2)cc1 | -19% (inactive) |
| COc1nc(-c2ccc(Cl)cc2)ccc1-c1noc(-c2cccs2)n1 | 49.1% (active) |
| CC(=O)N1c2ccc(S(=O)(=O)N3CCC(C(=O)NC4CCCC(C)C4C)CC3)cc2CC1C (centres undefined) | 1.3% (inactive) |
| Cc1c(CCO)c(=O)n(-c2ccccc2)n1S(=O)(=O)c1ccc(F)cc1 | -66% (inactive) |
| Cc1cccc(NC(=O)C2CCN(C(=O)NC3CCCCC3)CC2)c1 | -7.7% (inactive) |
| Cc1sc(NC(=O)C2C3CCC(O3)C2C(=O)O)c(C(=O)OC(C)C)c1-c1ccc(Cl)cc1 (centres undefined) | 21% (active) |
| CCOc1ncccc1C(=O)Nc1ccc(S(=O)(=O)Nc2nc(C)cc(C)n2)cc1 | -0.6% (inactive) |
| Cc1ccc(S(=O)(=O)N(CC(O)CN2C(=O)NC(C)(C)C2=O)c2cccc([N+](=O)[O-])c2)cc1 (centres undefined) | 24.8% (active) |
| Cc1ccc(-c2noc(C3CCCN(C(=O)c4cccc(Cl)c4)C3)n2)o1 (centres undefined) | 3.6% (inactive) |
| Cc1ccc(S(=O)(=O)NC(C)C(=O)NCc2ccc(Cl)cc2)cc1 (centres undefined) | -8.1% (inactive) |
| COc1ccc([N+](=O)[O-])cc1N(CC(O)Cn1nnc2ccccc21)S(=O)(=O)c1ccc(C)cc1 (centres undefined) | 7% (inactive) |
| CC(CC(=O)C1C(C)C=CCC1(C)C)NNC(N)=O (centres undefined) | 12.3% (inactive) |
| CCOC(=O)C1=C(c2ccccc2)NC(=O)NC1c1cc(OC)c(OC)cc1OC (centres undefined) | -1.4% (inactive) |
| CCOC(=O)C1CCN(C(=O)CN2C(=O)NC(C)(c3ccc4cc(OC)ccc4c3)C2=O)CC1 (centres undefined) | -3.2% (inactive) |
